High-throughput results deposited in PubChem by Broad Institute.
Hits are enriched below; roughly 2.4% of the tested compounds scored in any of these assays.
NSD2 inh: inhibitors of human histone methyltransferase NSD2; inhibition, % at 12.5 µM; actives 0.54% (n = 310,000); AID 743445; NSD2 peptide methylation, AlphaScreen, 120 min
DYRK1A inh: Dyrk1A (rat) kinase inhibition; ADP-Glo luminescence, NFATc1 peptide; inhibition, % at 12.5 µM; actives 0.43% (n = 310,000); Q63470; AID 504441;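 note: plate controls were vehicle with enzyme for no effect and no enzyme for full effect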
miR122 inh: inhibitors of miR-122 in Huh7 cells | Huh7 miR-122 Renilla luciferase sensor, 48 h; neutral wells = 0, positive control = 100 | activation (reporter increase), % at 12.5 µM | actives 0.3% (n = 340,000) | AID 602342;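 active = mean replicate activation score at least 90 and every replicate individually at or above 90; inconclusive = only one of the two criteria met; inactive = neither criterion met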;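 note: higher luciferase means less miR-122 activity so hits act as miR-122 inhibitors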
GSIS activator: primary screen for activators of insulin secretion dependent on glucose, INS-1E cells, GLuc reporter luminescence. INS-1E GLuc reporter insulin secretion, 2-3 h. activation, % at 16.6 µM. actives 0.61% (n = 370,000). AID 743287;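 active = lowest replicate activation of at least 40%, so every replicate reaches that level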;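 note: 0% = median of neutral control wells and 100% = median of IBMX positive control wells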
MITF TRPM1 HTS: MITF TRPM1 promoter activation in melanoma cells; AID 588334; activation, % at 12.5 µM; actives 0.75% (n = 300,000); SK-MEL-5 TRPM1-promoter luciferase, 24 h; % of positive control, neutral wells = 0;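 active = mean activation of at least 80% with every replicate also reaching 80%; inconclusive = mean reaches 80% but some replicate falls short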;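 note: 0% = neutral control wells and 100% = parthenolide positive control wells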
Wnt bcat act: activators of Wnt/beta-catenin signaling | Wnt/beta-catenin reporter cell assay, activator, plate reader | AID 743398 | activation, % at 9.35 µM | actives 1.2% (n = 300,000); in the data active = activation above about 30%, passing the limit was not always enough; inconclusive = no clear call, values can overlap the other calls;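 note: 0% = neutral control wells and 100% = positive control wells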
Numbers without * were called inactive; ? = inconclusive; . = not tested or not shown; ! = not confirmed by another sample; [ ] = dose if it differs, or a comment. Cut-off read from the data, not from the text of the source, unless noted: active = inhibition above about 50%; inactive = the rest.

SMILES	NSD2 inh	DYRK1A inh	miR122 inh	GSIS activator	MITF TRPM1 HTS	Wnt bcat act
O=C(COc1ccc(F)cc1)Nc1ccc2c(c1)OCCO2	-1	7	.	-5	66	38*
Cc1ccc(OCC(=O)Nc2ccccc2F)cc1	.	5	-4	9	.	41*
CCNC(=O)CSc1nnc(CN2CCCCCC2=O)n1-c1ccccn1	-1	-2	.	5	15	-1
COc1ccc(C(=O)O/N=C(\N)c2ccc(OC)c(OC)c2)cc1	-5	-4	.	45*	102*	26
CCOc1ccc(-c2noc(-c3cccnc3)n2)cc1OC	-1	-7	-3	.	51	10
Cc1ccc(-c2cc3nc(-c4ccccc4)cc(N)n3n2)cc1	-6	-3	0	.	64	42*
CC(=O)c1cccc(N(CC(=O)NC2CCCCC2)C(=O)Cn2nnc(-c3ccccc3)n2)c1	39	-1	2	61*	.	3
Cc1cn2c(N)c(/C=C3\C=Nc4ccccc43)c(=O)nc2s1	0	.	.	20	.	39*
Cc1ccc(OCC(=O)Nc2ccccc2F)cc1C	-5	11	.	8	107*	43*
COc1cccc(S(=O)(=O)Nc2ccc3c(c2)[C@@H]2C[C@H](CC(=O)N(C)C)O[C@H](CO)[C@@H]2O3)c1	.	.	-6[16.7 µM]	-2	.	.
Cn1c2nc3ccccc3c-2nc2ccccc21	4	.	3	.	.	39*
CC(C)c1ccc(NC(=S)NNC(=O)c2cccnc2)cc1	-1	1	.	.	-10	1
O=C(NCC[C@@H]1CC[C@@H](NS(=O)(=O)c2ccc(Cl)cc2)[C@H](CO)O1)c1ccccc1F	.	.	.	3	.	.
COc1cccc(NC(=O)CN(c2cccc(C(F)(F)F)c2)S(C)(=O)=O)c1	-2	2	-1	.	1	.
S=c1[nH]nc(-c2ccncc2)n1/N=C/c1cn(-c2ccccc2)nc1-c1ccc(Cl)cc1	-3	.	-4	.	.	48*
CCC(C)Nc1nc2c(c(=O)[nH]c(=O)n2C)n1CCOc1ccccc1 (centres undefined)	0	5	-4	20	7	0
COC(=O)C1=C(C)N(Cc2ccc(C(F)(F)F)cc2)C(=NCc2ccccc2)NC1c1ccccc1 (centres undefined)	.	.	.	949*	.	-19
COc1cccc(C(=O)Nc2ccc(NC(=O)C3CC3)cn2)c1	4	-1	0	.	102*	24
Nn1c(SCC(=O)Nc2ccc3c(c2)OCCO3)nnc1-c1ccncc1	0	-1	5	4	0	-2
O=C(Nc1ccc(F)cc1)N1CC(=O)N2[C@@H](CO)[C@H](c3ccc(C#Cc4cccnc4)cc3)[C@@H]2C1	.	.	.	4	.	.
COc1cc(C=NN=c2sc3ccccc3n2C)ccc1OCCO	-4	.	.	.	.	34*
Cc1ccc(S(=O)(=O)N[C@H]2CC[C@H](CCNC(=O)C3CC3)O[C@@H]2CO)cc1	.	.	.	3	.	.
CC(=O)Nc1cnc(-c2ccc3c(c2)OCO3)cn1	-4	.	1	.	.	40*
NC(=O)c1cc2cc(Cl)ccc2o/c1=N/NC(=O)c1cccs1	-2	-3	-2	43*	21	13
Cc1noc(C)c1NC(=O)Nc1ccc2c(c1)CC(=O)N([C@@H](C)CO)C[C@@H](C)[C@@H](CN(C)Cc1ccc(Oc3ccccc3)cc1)O2	.	.	4[16.7 µM]	-29	.	.
SMILES	NSD2 inh	DYRK1A inh	miR122 inh	GSIS activator	MITF TRPM1 HTS	Wnt bcat act
C[C@H](CO)N1C[C@H](C)[C@H](CN(C)CC2CCCCC2)Oc2c(NS(=O)(=O)c3ccc(Cl)cc3)cccc2C1=O	.	.	37[16.7 µM]	3	.	.
O=C(O)c1ccc(-n2nnnc2SCc2ccccc2F)cc1	.	-5	.	61*	-2	1
O=C(O)c1cccc(N/N=C/c2ccc(F)c(F)c2)c1	-3	-2	-1	14	-15	-4
Cn1c(=O)c2c(ncn2CC(=O)OCC(=O)NCc2ccccc2Cl)n(C)c1=O	-1	-4	.	10	1	36*
CC1CCC2(CC1)NC(=O)N(Cc1cccc(C(F)(F)F)c1)C2=O (centres undefined)	-1	-5	.	20	-6	92*
Cc1ccc(S(=O)(=O)SCCCSS(=O)(=O)c2ccc(C)cc2)cc1	1	4	1	189*	-17	-4
C[C@@H]1CN([C@@H](C)CO)S(=O)(=O)c2ccc(C3=CCCCC3)cc2O[C@H]1CN(C)C(=O)Cc1cccnc1	.	.	7[16.7 µM]	-13	.	.
CCc1ccc(C(=O)Nc2cc3c(cc2Cl)OCCCO3)cc1	-9	-7	-1	.	109*	.
COC(=O)CNC(=O)Cn1nc(C)c([N+](=O)[O-])c1C	1	.	.	-2	-11	38*
COc1ccc2cc(C(=O)N(C)CC(=O)Nc3ccccc3Br)ccc2c1	0	.	-12	.	51	42*
c1ccc(CN2CCOCC2)nc1	0	.	.	-16	6	-4
CC(=O)Nc1ccccc1OCC(=O)c1ccc2c(c1)OCO2	0	-1	5	.	.	37*
O=C(O)c1cc(C(=O)O)cc(N2C(=O)c3ccccc3C2=O)c1	1	.	.	18	.	0
CCOC(=O)/C(C#N)=C/c1cc(C)n(-c2ccc(C)cc2)c1C	0	6	.	-16	93*	.
CN(C)C(=O)[C@H]1[C@H](CO)[C@H]2Cn3c(ccc(-c4cncnc4)c3=O)[C@H]2N1Cc1ccccc1F	.	.	1[16.7 µM]	0	.	.
CCC(=O)Nc1cc(NC(=O)CSc2ncc(-c3ccc(F)cc3)n2Cc2ccco2)ccc1C	2	4	4	.	78	38*
COc1ccccc1C#Cc1ccc2c(c1)[C@@H]1[C@@H](CCN1S(=O)(=O)c1cccc(C)c1)[C@H](CO)N2	.	.	.	-30	.	.
CCN(CC)CCCNC(=O)c1ccc2c3n(nc2c1)-c1ccc(Cl)cc1CO3	.	4	-4	-8	114*	18
C[C@@H]1CN([C@@H](C)CO)C(=O)c2cccc(NC(=O)Nc3cccc4ccccc34)c2O[C@H]1CN(C)C(=O)Nc1ccc(F)cc1	.	.	1[16.7 µM]	-5	.	.
Cc1noc(C)c1NC(=O)Nc1ccc2c(c1)CC(=O)N([C@H](C)CO)C[C@H](C)[C@H](CN(C)C(=O)Nc1ccccc1)O2	.	.	11[16.7 µM]	21	.	.
COc1cc2ccc(=O)oc2c(CC=C(C)C)c1OC	.	11	2	.	2	-1
O=C(C[C@H]1CC[C@H]2[C@@H](COC[C@H](O)CN2Cc2ccccc2F)O1)NC1CCC1	.	.	1[16.7 µM]	-1	.	.
C[C@@H]1CN([C@@H](C)CO)C(=O)c2cccc(NC(=O)c3ccc(-c4nccs4)cc3)c2O[C@H]1CN(C)Cc1ccccc1	.	.	-14[16.7 µM]	-26	.	.
Clc1ccc2nc(CSCc3ccccc3)cn2c1	5	4	.	27	51	67*
CCC(=O)N(C)C[C@H]1Oc2ncc(Br)cc2C(=O)N([C@H](C)CO)C[C@@H]1C	.	.	18[16.7 µM]	10	.	.
O=C(Nc1ccc(F)c(Cl)c1)c1csc([C@H]2C[C@H](O)[C@@H](CO)O2)n1	1	.	-27	-7	.	40*
